Experimental findings from PubChem BioAssay (EPA / NIEHS) are described below.

Records with an inconclusive call do not appear. The source made the active and inactive calls. The calls were made as follows, unless noted: active = hit-call score of the fitted dose curve at least 0.9, where 1 is the maximum; inactive = score below 0.9.

A short description of test [1]: ATG_PPRE_CIS: Attagene CIS-FACTORIAL HepG2 Assay for human Peroxisome Proliferator-activated Response Element (PPRE) (AID 2282958). Particulars: HepG2 PPRE cis-element reporter, Attagene transcription factor profiling; actives raise or lower the signal. The gist of the method: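 HepG2 cells transiently transfected with multiplexed cis-element reporter units measure endogenous transcription factor activity. After 24 h compound exposure, reporter mRNA is quantified by RT-PCR, 6-FAM labeling, HpaI digestion and capillary electrophoresis; bidirectional fits are made against DMSO baseline.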

The nature of test [2]: ATG_RORE_CIS: Attagene CIS-FACTORIAL HepG2 Assay for human RAR-related Orphan Receptor Element (RORE) (AID 2282959). Particulars: HepG2 Attagene cis-factorial RORE reporter, mRNA; actives raise or lower the signal. The method, boiled down: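 HepG2 cells transiently transfected with multiple cis-element reporter transcription units, exposed to chemical for 24 h. Reporter mRNA quantified by RT-PCR, 6-FAM primer-extension labeling, HpaI digestion and capillary electrophoresis; bidirectional fit versus DMSO baseline.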

The nature of test [3]: ATG_Sox_CIS: Attagene CIS-FACTORIAL HepG2 Assay for human SRY-box transcription factor (SOX) (AID 2282960). Particulars: HepG2 Attagene cis-factorial SOX reporter, mRNA; actives raise or lower the signal. The gist of the method: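 HepG2 cells transiently transfected with cis-element-driven multiple reporter transcription units, dosed 24 h; reporter mRNA measured by RT-PCR, FAM labelling, HpaI digestion and capillary electrophoresis. Bidirectional fit versus DMSO baseline.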

The target in test [4] is Transcription factor Sp1 (Homo sapiens) (UniProt P08047). The test is described as follows: ATG_Sp1_CIS: Attagene CIS-FACTORIAL HepG2 Assay for human Specificity Protein 1 (Sp1) (AID 2282961). As to conditions: HepG2 Sp1 cis-reporter transcription, actives raise or lower the signal. The method, boiled down: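 HepG2 cells transiently transfected with multiple reporter transcription units driven by cis-regulatory elements; Sp1-responsive reporter mRNA measured 24 h after dosing by RT-PCR and capillary electrophoresis fluorescence, fitted bidirectionally against DMSO baseline.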

Test [5] in a line: ATG_SREBP_CIS: Attagene CIS-FACTORIAL HepG2 Assay for human Sterol Regulatory Element Binding (SREBP) (AID 2282962). Particulars: HepG2 Attagene cis-factorial SREBP reporter, mRNA; actives raise or lower the signal. The method, boiled down: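 mRNA induction of transfected cis-promoter reporters in HepG2 cells, 24 h post-dose. Detection: RT-PCR with 6-FAM-labelled products, HpaI digest, capillary electrophoresis. DMSO served as negative control and baseline.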

Test [6] concerns the target Signal transducer and activator of transcription 3 (Homo sapiens) (UniProt P40763). As to the kind of experiment: ATG_STAT3_CIS: Attagene CIS-FACTORIAL HepG2 Assay for human Signal Transducer and Activator of Transcription 3 (STAT3) (AID 2282963). Particulars: HepG2, Attagene cis-factorial STAT3 reporter transcription; actives raise or lower the signal. The gist of the method:
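HepG2 cells transiently transfected with multiple cis-element-driven reporter units report endogenous transcription factor activity. After 24 h compound exposure, reporter mRNA is measured by RT-PCR, 6-FAM labelling, HpaI digestion and capillary electrophoresis. Fitted bidirectionally versus DMSO.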

Test [7] in a line: ATG_TA_CIS: Attagene CIS-FACTORIAL HepG2 Assay for human TA Basal Promoter (AID 2282964). Particulars: HepG2 Attagene CIS-factorial TA basal promoter reporter; actives raise or lower the signal. The gist of the method: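 Background internal-marker endpoint from a 52-component HepG2 cis-reporter panel. Cells treated 24 h; reporter transcripts quantified via RT-PCR and CE fluorescence against DMSO baseline.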

Test [8] can be described thus: ATG_TCF_b_cat_CIS: Attagene CIS-FACTORIAL HepG2 Assay for human T-Cell-Factor with beta-catenin (TCF/b-cat) (AID 2282965). As to conditions: HepG2 TCF/beta-catenin cis-reporter transcription, actives raise or lower the signal. The gist of the method: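 HepG2 cells transiently transfected with cis-promoter-driven multiplexed reporter units; reporter mRNA measured 24 h after dosing by RT-PCR, FAM labelling, HpaI digestion and capillary electrophoresis. Bidirectional fitting relative to DMSO baseline.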

A short description of test [9]: ATG_TAL_CIS: Attagene CIS-FACTORIAL HepG2 Assay for human TAL Basal Promoter (AID 2282966).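 Also: background control endpoint measuring basal TAL promoter reporter mRNA not a specific factor.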 Particulars: HepG2 Attagene cis-factorial TAL promoter reporter; actives raise or lower the signal. The method, boiled down:
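HepG2 cells were transiently transfected with promoter-driven multiplexed reporter units and dosed for 24 h. Reporter mRNA was measured by RT-PCR with capillary electrophoresis fluorescence; bidirectional fits used DMSO as baseline, serving as a background control.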

Test [10] can be described thus: ATG_TGFb_CIS: Attagene CIS-FACTORIAL HepG2 Assay for human Transforming Growth Factor (TGF) (AID 2282967). Particulars: HepG2 Attagene CIS TGFb reporter, mRNA transcription; actives raise or lower the signal. The method, boiled down:
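Liver HepG2 line, cis-factorial reporter panel, 24 h dosing. Quantitation: RT-PCR products labeled with 6-FAM, cut with HpaI, resolved by capillary electrophoresis; DMSO-referenced bidirectional analysis.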

A short description of test [11]: ATG_VDRE_CIS: Attagene CIS-FACTORIAL HepG2 Assay for human Vitamin D Receptor Element (VDRE) (AID 2282968). As to conditions: HepG2 VDRE cis-reporter transcription, actives raise or lower the signal. The method, boiled down: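 Transiently transfected HepG2 cells carrying cis-regulated reporter transcription units were exposed for 24 h. Reporter mRNA was measured by RT-PCR with fluorescent labelling and capillary electrophoresis, and fitted in both directions against DMSO.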

Test [12] addresses Estrogen receptor (Homo sapiens) (UniProt P03372). As to the kind of experiment: ATG_ERa_TRANS: Attagene TRANS-FACTORIAL HepG2 Assay for human Estrogen Receptor alpha (ERa) (AID 2282970; active = hit-call score of the fitted dose curve at least 0.9, where 1 is the maximum). Particulars: HepG2 Attagene TRANS ERa GAL4 reporter, mRNA. The gist of the method:
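HepG2 cells transiently transfected with multiplexed GAL4-UAS reporter units; ERa activity read via exogenous chimeric NR-Gal4 protein. After 24 hour compound exposure, reporter mRNA measured by RT-PCR with 6-FAM labelling and capillary electrophoresis; gain-of-signal fitted relative to DMSO.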

Test [13] concerns the target Steroid hormone receptor ERR1 (Homo sapiens) (UniProt P11474). The test is described as follows: ATG_ERRa_TRANS: Attagene TRANS-FACTORIAL HepG2 Assay for human Estrogen-Related Receptor alpha (ERRa) (AID 2282971; active = hit-call score of the fitted dose curve at least 0.9, where 1 is the maximum). Particulars: HepG2 Attagene TRANS reporter, ERRa transactivation. The gist of the method: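 HepG2 cells transiently transfected with multiplexed GAL4-UAS reporter units reading chimeric ERRa-Gal4 activity; 24 h compound exposure. Reporter mRNA measured by RT-PCR, 6-FAM labelling, HpaI digest and capillary electrophoresis; gain of signal fitted versus DMSO baseline.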

For test [14], the target named is X-box-binding protein 1 (Homo sapiens) (UniProt P17861). As to the kind of experiment: ATG_Xbp1_CIS: Attagene CIS-FACTORIAL HepG2 Assay for human X-box Binding Protein 1 (XBP1) (AID 2282972). As to conditions: HepG2 XBP1 cis-element reporter, Attagene multiplex; actives raise or lower the signal. The gist of the method: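 Fluorescence-labelled cDNA fragments from reporter transcripts, separated by capillary electrophoresis, give the signal. Source: HepG2 cells transfected with promoter-driven reporter units, harvested 24 h post-dose. DMSO served as reference for bidirectional curve fitting.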

Test [15] is described as follows: ATG_M_19_TRANS: Attagene TRANS-FACTORIAL HepG2 Assay for M19 Transcription Factor (Internal Marker) (AID 2282974; active = hit-call score of the fitted dose curve at least 0.9, where 1 is the maximum). As to conditions: HepG2 Attagene TRANS-FACTORIAL M19 internal marker reporter. The method, boiled down:
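HepG2 cells transiently transfected with multiple GAL4-UAS reporter transcription units were exposed to chemicals for 24 h. Reporter mRNA was read by RT-PCR, 6-FAM primer extension, HpaI digestion and capillary electrophoresis; gain of signal fitted relative to DMSO.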

The target of test [16] is Estrogen-related receptor gamma (Homo sapiens) (UniProt P62508). As to the kind of experiment: ATG_ERRg_TRANS: Attagene TRANS-FACTORIAL HepG2 Assay for human Estrogen-Related Receptor gamma (ERRg) (AID 2282977; active = hit-call score of the fitted dose curve at least 0.9, where 1 is the maximum;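 also: hits increase reporter signal over DMSO so potencies reflect activators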). As to conditions: HepG2 Attagene TRANS reporter, ERRg transactivation. The gist of the method: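 HepG2 cells transiently transfected with multiplexed GAL4-UAS reporter units driven by chimeric NR-Gal4 proteins; 24 h exposure. Reporter mRNA quantified by RT-PCR, fluorescent labelling, HpaI digestion and capillary electrophoresis; gain of signal vs DMSO.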

For test [17], the target named is Bile acid receptor (Homo sapiens) (UniProt Q96RI1). The test is described as follows: ATG_FXR_TRANS: Attagene TRANS-FACTORIAL HepG2 Assay for Farnesoid X Receptor (FXR) (AID 2282979; active = hit-call score of the fitted dose curve at least 0.9, where 1 is the maximum;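 also: hits raise reporter mRNA above DMSO so AC50 marks FXR activation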). As to conditions: HepG2 Attagene TRANS FXR-GAL4 reporter transcription. The gist of the method:
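HepG2 cells transiently transfected with reporter constructs in which a chimeric FXR-GAL4 protein drives a GAL4-UAS reporter; 24 h compound exposure. Reporter mRNA measured by RT-PCR, FAM labelling, HpaI digestion and capillary electrophoresis; gain-of-signal versus DMSO.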

The target of test [18] is Nuclear receptor subfamily 1 group I member 3 (Homo sapiens) (UniProt Q14994). The test is described as follows: ATG_CAR_TRANS: Attagene TRANS-FACTORIAL HepG2 Assay for human Constitutive Androstane Receptor (CAR) (AID 2282969; active = hit-call score of the fitted dose curve at least 0.9, where 1 is the maximum;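 also: activators raise reporter mRNA above DMSO so AC50 marks induction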). Particulars: HepG2 Attagene TRANS-FACTORIAL CAR reporter. The method, boiled down:
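HepG2 cells transiently transfected with GAL4-UAS reporter units; TRANS format reads activity of exogenous chimeric NR-Gal4 protein. After 24 h dosing, reporter mRNA quantified by RT-PCR, 6-FAM labelling and capillary electrophoresis; gain of signal fitted against DMSO.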

Sequence of Estrogen receptor (Homo sapiens) (P03372 whole entry, looked up, the tested form may be a part): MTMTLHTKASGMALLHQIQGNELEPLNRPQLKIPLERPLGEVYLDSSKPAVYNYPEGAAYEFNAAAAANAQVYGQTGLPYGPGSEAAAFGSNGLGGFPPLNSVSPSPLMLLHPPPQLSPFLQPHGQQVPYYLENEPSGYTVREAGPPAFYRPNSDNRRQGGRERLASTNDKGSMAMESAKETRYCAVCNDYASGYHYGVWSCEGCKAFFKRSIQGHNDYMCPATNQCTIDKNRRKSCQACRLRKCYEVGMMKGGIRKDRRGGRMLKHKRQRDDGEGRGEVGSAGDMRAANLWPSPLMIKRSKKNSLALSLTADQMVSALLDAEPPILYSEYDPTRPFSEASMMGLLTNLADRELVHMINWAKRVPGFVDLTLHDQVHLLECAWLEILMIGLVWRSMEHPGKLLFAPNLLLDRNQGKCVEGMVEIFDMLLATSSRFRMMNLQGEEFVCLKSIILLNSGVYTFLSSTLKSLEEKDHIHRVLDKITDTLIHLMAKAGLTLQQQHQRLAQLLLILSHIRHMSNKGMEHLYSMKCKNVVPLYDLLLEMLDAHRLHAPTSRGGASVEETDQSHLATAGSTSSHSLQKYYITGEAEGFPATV
Sequence of Signal transducer and activator of transcription 3 (Homo sapiens) (P40763 whole entry, looked up): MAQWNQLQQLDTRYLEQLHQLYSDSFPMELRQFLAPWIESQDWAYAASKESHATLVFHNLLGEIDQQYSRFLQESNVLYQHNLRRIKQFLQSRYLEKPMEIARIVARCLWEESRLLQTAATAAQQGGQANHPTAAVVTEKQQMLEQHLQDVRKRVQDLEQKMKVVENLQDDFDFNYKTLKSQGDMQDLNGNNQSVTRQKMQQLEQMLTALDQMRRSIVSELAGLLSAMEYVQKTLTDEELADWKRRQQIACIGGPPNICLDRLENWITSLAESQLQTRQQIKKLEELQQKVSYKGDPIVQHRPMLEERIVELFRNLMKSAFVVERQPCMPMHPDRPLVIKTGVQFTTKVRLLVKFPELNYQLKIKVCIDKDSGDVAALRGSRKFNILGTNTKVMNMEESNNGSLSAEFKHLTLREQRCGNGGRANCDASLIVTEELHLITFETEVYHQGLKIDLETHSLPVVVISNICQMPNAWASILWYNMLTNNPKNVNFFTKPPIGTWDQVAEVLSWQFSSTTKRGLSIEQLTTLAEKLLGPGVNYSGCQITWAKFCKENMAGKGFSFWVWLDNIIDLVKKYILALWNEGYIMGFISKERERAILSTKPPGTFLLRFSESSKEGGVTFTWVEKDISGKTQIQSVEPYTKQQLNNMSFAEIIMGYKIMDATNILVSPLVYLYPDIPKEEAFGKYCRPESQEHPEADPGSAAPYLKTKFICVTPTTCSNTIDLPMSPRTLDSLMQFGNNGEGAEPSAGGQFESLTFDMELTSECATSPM
Sequence of Transcription factor Sp1 (Homo sapiens) (P08047 whole entry, looked up): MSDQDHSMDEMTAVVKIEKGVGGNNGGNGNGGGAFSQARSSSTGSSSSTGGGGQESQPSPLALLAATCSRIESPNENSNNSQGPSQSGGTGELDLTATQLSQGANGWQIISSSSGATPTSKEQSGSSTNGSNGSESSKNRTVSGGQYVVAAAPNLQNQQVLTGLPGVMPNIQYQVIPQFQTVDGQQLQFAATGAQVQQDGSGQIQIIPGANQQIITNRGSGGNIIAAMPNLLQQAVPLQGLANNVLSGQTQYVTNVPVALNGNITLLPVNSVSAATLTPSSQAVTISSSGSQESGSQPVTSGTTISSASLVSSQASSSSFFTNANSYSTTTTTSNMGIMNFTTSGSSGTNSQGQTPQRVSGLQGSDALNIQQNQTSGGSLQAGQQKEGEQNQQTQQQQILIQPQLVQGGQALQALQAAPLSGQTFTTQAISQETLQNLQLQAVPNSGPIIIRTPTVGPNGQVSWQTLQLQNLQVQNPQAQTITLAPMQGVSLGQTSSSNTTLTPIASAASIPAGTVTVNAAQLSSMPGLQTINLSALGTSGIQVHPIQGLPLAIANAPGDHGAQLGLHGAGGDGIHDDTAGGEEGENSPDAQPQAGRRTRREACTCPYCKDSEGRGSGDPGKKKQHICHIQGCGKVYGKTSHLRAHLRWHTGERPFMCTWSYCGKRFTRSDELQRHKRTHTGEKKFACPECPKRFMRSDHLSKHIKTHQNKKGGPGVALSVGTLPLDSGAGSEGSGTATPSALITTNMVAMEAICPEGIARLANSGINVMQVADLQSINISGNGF
Sequence of X-box-binding protein 1 (Homo sapiens) (P17861 whole entry, looked up, the tested form may be a part): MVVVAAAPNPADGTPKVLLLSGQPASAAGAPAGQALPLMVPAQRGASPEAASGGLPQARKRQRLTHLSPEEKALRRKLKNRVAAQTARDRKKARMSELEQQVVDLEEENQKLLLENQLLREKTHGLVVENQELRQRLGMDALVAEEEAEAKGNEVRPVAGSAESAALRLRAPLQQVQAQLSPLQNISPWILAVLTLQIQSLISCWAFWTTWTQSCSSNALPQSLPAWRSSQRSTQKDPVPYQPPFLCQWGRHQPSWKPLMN
Sequence of Estrogen-related receptor gamma (Homo sapiens) (P62508 whole entry, looked up, the tested form may be a part): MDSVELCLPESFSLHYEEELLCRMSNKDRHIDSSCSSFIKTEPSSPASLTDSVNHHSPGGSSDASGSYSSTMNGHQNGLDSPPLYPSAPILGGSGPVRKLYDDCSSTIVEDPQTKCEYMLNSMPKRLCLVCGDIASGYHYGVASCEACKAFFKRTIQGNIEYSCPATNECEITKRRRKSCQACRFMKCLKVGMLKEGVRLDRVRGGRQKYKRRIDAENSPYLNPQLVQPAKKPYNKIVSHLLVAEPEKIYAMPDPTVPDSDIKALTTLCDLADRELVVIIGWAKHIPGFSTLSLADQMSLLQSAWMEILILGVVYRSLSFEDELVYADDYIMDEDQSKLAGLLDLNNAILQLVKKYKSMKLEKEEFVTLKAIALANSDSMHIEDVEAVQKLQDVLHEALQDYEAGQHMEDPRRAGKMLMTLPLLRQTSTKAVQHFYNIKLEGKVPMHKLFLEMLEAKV
Sequence of Bile acid receptor (Homo sapiens) (Q96RI1 whole entry, looked up, the tested form may be a part): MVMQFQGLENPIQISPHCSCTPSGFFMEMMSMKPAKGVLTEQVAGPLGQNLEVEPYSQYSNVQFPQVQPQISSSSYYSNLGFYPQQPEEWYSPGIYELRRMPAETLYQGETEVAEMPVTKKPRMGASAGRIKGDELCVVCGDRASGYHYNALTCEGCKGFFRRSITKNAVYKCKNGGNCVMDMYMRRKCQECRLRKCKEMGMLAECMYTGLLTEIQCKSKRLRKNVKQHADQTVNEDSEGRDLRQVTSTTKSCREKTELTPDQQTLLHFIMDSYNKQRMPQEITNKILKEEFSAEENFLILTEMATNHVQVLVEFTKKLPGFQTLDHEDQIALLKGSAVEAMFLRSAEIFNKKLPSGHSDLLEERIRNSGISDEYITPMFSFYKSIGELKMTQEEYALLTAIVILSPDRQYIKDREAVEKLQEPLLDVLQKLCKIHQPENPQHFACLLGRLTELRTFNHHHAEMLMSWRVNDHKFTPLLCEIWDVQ
Sequence of Steroid hormone receptor ERR1 (Homo sapiens) (P11474 whole entry, looked up, the tested form may be a part): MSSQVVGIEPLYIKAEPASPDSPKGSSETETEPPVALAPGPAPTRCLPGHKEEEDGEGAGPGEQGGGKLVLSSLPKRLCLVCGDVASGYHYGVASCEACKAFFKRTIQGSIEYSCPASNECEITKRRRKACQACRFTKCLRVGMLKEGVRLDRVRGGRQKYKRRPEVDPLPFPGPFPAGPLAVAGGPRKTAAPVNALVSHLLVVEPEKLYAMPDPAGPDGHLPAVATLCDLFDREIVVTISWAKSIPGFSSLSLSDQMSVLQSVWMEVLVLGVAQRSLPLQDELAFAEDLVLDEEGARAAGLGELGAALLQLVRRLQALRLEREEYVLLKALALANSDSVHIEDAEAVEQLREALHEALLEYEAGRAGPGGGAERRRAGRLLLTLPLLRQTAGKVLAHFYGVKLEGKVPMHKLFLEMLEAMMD
Sequence of Nuclear receptor subfamily 1 group I member 3 (Homo sapiens) (Q14994 whole entry, looked up, the tested form may be a part): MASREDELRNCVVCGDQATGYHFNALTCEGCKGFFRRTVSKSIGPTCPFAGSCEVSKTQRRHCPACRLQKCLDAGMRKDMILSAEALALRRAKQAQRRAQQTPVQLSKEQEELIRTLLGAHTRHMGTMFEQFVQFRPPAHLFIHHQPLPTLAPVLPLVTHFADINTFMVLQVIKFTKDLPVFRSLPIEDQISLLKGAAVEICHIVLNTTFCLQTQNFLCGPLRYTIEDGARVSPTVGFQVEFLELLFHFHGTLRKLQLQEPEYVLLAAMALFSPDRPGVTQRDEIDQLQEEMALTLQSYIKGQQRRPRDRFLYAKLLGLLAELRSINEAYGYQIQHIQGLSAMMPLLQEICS

Consider `CCSC(C)CC1CC(=O)C(C(CC)=NOC/C=C/Cl)=C(O)C1` (stereo not given), for which the compound was classed as inactive in test [1], in [2], in test [3], in [4], in [5] and in test [6]. The call in test [7], in test [8], in [9], in test [10], in test [12] and in [13] was inactive. In addition, the result in [14], in [15] and in test [16] was inactive. For the same compound, the AC50 in test [11] was 11.3 µM (active).

For the compound `CC(=O)OC(c1ccccc1)C(Cl)(Cl)Cl` (stereo not given), the result in test [1], in [2], in test [3], in [4], in [5] and in test [6] was inactive. Moreover, the result in test [7], in test [8], in [9], in [10], in test [11] and in test [14] was inactive. The outcome in test [15] and in test [17] was inactive. In test [12], the AC50 is 34.8 µM (active).

On to `ClCc1ccccn1`, for which the call in test [1], in test [2], in test [3], in test [4], in test [5] and in test [6] was inactive. Moreover, the compound was classed as inactive in test [7], in test [8], in test [9], in [10], in test [11] and in test [18]. In addition, the result in [12] was inactive. In addition, the AC50 in [14] is 65.6 µM (active).

With `O=[N+]([O-])c1c(Cl)c(Cl)cc(Cl)c1Cl`, the result in test [1], in [2], in test [3], in test [4], in test [5] and in test [6] was inactive. Moreover, the compound was classed as inactive in test [7], in test [8], in test [9], in test [10], in test [11] and in test [12]. The outcome in test [14], in test [15] and in [16] was inactive.
